D3 ag: D3 dopamine receptor (human) agonism; D3R DiscoveRx beta-arrestin cells, luminescence, 90 min; max activation, %; 0.58% of 410,000 active; P35462; in the data active = max activation above about 30%; also: 0% is about no effect
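Agonist-mode cell screen: cells plated at 1500/well and incubated overnight at 37 °C, then exposed to library compounds for 90 min at 37 °C. Detection reagent was added for 30–60 min at room temperature, and luminescence was read.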
D1 ag: activates the human D1 dopamine receptor; P21728; HEK293 T-REx D1 cells, calcium flux, agonist mode; activation, % at 2 µM; 1% of 360,000 active; in the data active = activation above about 30%; also: 0% is about no effect
Target sequence (P21728 whole entry, looked up): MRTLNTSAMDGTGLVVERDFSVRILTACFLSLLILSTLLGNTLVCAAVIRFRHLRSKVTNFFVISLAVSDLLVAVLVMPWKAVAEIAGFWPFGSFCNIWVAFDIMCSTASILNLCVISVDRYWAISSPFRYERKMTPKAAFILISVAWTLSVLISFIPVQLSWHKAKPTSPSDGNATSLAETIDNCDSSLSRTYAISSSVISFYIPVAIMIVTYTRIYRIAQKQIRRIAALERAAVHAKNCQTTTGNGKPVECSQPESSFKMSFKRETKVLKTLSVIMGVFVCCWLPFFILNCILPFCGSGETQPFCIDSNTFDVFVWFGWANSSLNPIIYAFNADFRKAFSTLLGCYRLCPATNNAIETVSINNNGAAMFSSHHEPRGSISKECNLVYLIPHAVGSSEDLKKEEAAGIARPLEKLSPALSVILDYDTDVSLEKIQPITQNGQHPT
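Inducible HEK293 T-REx D1 cells, force-coupled to calcium signalling, were plated at 4000 cells/well with tetracycline and held overnight at 30 C. After no-wash calcium dye loading, compound-evoked calcium rise over 180 s flagged agonists.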
DRD3 antagonist: blocks the human D3 dopamine receptor; P35462; D3R cells, DiscoveRx beta-arrestin luminescence, antagonist mode; active compounds read low; max response, negative = inhibition, %; 2.5% of 360,000 active; AID 652054; in the data active = max response below about -50%; inconclusive = no clear call, values can overlap the other calls; also: % is scaled to controls: 0 for no effect and ±100 for the full control effect
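Cells expressing the human receptor were seeded at 1500 cells/well, incubated overnight at 37 degrees C in 5% CO2, then exposed to library compounds with dopamine controls for 90 minutes at 37 degrees C before luminescent detection.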
D1 antag: antagonists of human D1 dopamine receptor | P21728 | 3.2% of 360,000 active | activity change, negative = inhibition, % at 10 µM | HEK293 TREx D1 cells, calcium flux, dopamine EC80; active compounds read low; in the data active = activity change below about -30%; also: % is scaled to controls: 0 for no effect and ±100 for the full control effect
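Inducible Hek293 Trex D1 cells (tetracycline, overnight, 30 C). Calcium dye 30–90 min RT. Antagonist mode: EC80 dopamine added after 180 s compound read.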
D1 PAM: enhances dopamine response at the human D1 receptor. P21728. HEK293 TREx D1 cells, calcium flux, dopamine EC20 potentiation. potentiation, % at 10 µM. AID 504651. 0.036% of 360,000 active; in the data active = potentiation above about 30%; also: 0% is about no effect
* = called active by the depositor. Compounds with a hit are over-represented: about 6% of the library has one in this group of screens.

What do the screens show for `Cc1cc(Cl)ccc1C(=O)C1CCCN(C2CCSCC2)C1` (stereo not drawn)?
D3 ag: -25; D1 ag: -1; DRD3 antagonist: -76*; D1 antag: 27; D1 PAM: 3

What do the screens show for `Oc1ccc(-[n+]2c(-c3ccccc3)cc(-c3ccccc3)cc2-c2ccccc2)cc1`?
D3 ag: -1; D1 ag: -1; DRD3 antagonist: 9; D1 antag: -5; D1 PAM: -5

Results for Cc1ccccc1CN1Cc2cnnn2-c2ccccc2C1C#N (stereo not drawn) ?
D3 ag: -66; DRD3 antagonist: -115*

How did Nc1c(C(=O)OCc2ccccc2)c2nc3ccccc3nc2n1Cc1cccs1 do in these assays?
D3 ag: 16; D1 ag: 2; DRD3 antagonist: -13; D1 antag: -30*; D1 PAM: -4

How did CCOC(=O)[C@]12Cc3cc(OC)ccc3[C@H]1N(C1CCCCC1)C(=O)c1cc(OC)ccc12 do in these assays?
D3 ag: -7; DRD3 antagonist: inconclusive

Results for O=C1NC(=O)C(=C/C=C/c2coc3ccc(Br)cc3c2=O)C(=O)N1 ?
D1 ag: 83*; D1 antag: 1; D1 PAM: -2

Results for C[C@]12C=CC(=O)C=C1CC[C@@H]1[C@@H]2CC[C@]2(C)OC(=O)CC[C@@H]12 ?
D3 ag: -7

How did CCN(CC)c1ccc(N=Cc2c(O)[nH]c(=O)[nH]c2=O)cc1 do in these assays?
D3 ag: 1; D1 ag: 11; DRD3 antagonist: -3; D1 antag: -11; D1 PAM: -7

How did CCOC(=O)C1=C(N)OC2=C(C(=O)CCC2)C12C(=O)Nc1ccccc12 (stereo not drawn) do in these assays?
D3 ag: -2; D1 ag: -1; DRD3 antagonist: -4; D1 antag: -3; D1 PAM: 0

Results for CCNC(C)Cc1cccc(C(F)(F)F)c1 (stereo not drawn) ?
D3 ag: -16

Results for CC(C)NC(C)C(=O)c1ccc2ccccc2c1 (stereo not drawn) ?
D3 ag: -4; D1 ag: 1; DRD3 antagonist: -9; D1 antag: -34*; D1 PAM: -4

What do the screens show for `COC(=O)[C@@H](N)CCCN/C(N)=N/[N+](=O)[O-]`?
D3 ag: -9

How did CCN(CC)CCc1c[nH]c2ccccc12 do in these assays?
D3 ag: -7

What do the screens show for `COc1ccc(C(=O)O)cc1OC`?
D3 ag: 2; DRD3 antagonist: 19

Results for C[n+]1c(-c2ccccc2)c2cc(N)ccc2c2ccc(N)cc21 ?
D3 ag: -2; D1 ag: 27; DRD3 antagonist: 4; D1 antag: 1; D1 PAM: -6

Results for CCOc1ccc(N2C(=O)NC(=O)/C(=C\c3ccccc3[N+](=O)[O-])C2=O)cc1 ?
D3 ag: 9; D1 ag: 1; DRD3 antagonist: 25; D1 antag: -46*; D1 PAM: 5

What do the screens show for `Cc1c2ccncc2c(C)c2c1[nH]c1ccccc12`?
D3 ag: -6; D1 ag: 33*; DRD3 antagonist: -13; D1 antag: -24; D1 PAM: -2

How did Cc1cc2c(C(F)(F)F)cc(=O)oc2c2c1NCCC2 do in these assays?
D3 ag: 3; D1 ag: 113*; DRD3 antagonist: 10; D1 antag: -9; D1 PAM: 4

How did CCN(CC)/[N+]([O-])=N/O do in these assays?
D3 ag: 3

How did CCC1(c2ccccc2)CCC(=O)NC1=O (stereo not drawn) do in these assays?
D3 ag: 7

What do the screens show for `COc1ccccc1N1CCN(Cc2cccc(OC)c2O)CC1`?
D3 ag: -10; D1 ag: 2; DRD3 antagonist: -101*; D1 antag: -20; D1 PAM: -6

Results for CC1=C(O)C(=O)C=C2C1=CC=C1C2(C)CCC2(C)C3CC(C)(C(=O)O)CCC3(C)CCC12C (stereo not drawn) ?
D3 ag: -5; DRD3 antagonist: -81*

Results for Cn1c(=O)oc(=O)c2ccccc21 ?
D3 ag: 31*; DRD3 antagonist: 4

What do the screens show for `C=C(COC(=O)CCC(=O)O)CC1CC(O)[C@]2(C)OC3CC4OC5C[C@]6(C)O[C@]7(C)CCC8OC9C[C@]%10(C)OC%11C(C)=CC(=O)OC%11CC%10OC9C[C@@H](C)C8OC7CC6O[C@]5(C)C/C=C\C4OC3CC2O1` (stereo partly drawn)?
D3 ag: -7; D1 ag: 1; DRD3 antagonist: 5; D1 antag: -13; D1 PAM: -3

What do the screens show for `CC(C)(C)c1cc(C=C(C#N)C#N)cc(C(C)(C)C)c1O`?
D3 ag: 50*; D1 ag: 17; DRD3 antagonist: 50; D1 antag: -23; D1 PAM: -4

What do the screens show for `O=c1[nH]c2ccccc2n1C1CCN(C(c2ccccc2OC(F)(F)F)c2nnnn2-c2ccc3c(c2)OCCO3)CC1` (stereo not drawn)?
D3 ag: 35*; DRD3 antagonist: 13

Results for Cc1ccc(C)c(CN2C(=O)c3ccccc3Sc3ccc(C(=O)N4CCC5(CC4)OCCO5)cc32)c1 ?
D3 ag: 0; D1 ag: 1; D1 antag: 39; D1 PAM: 0

How did O=c1[nH]c(=O)n(C2CCCCCC2)c(O)c1C=NCCCN1CCOCC1 do in these assays?
D3 ag: -6; D1 ag: 2; DRD3 antagonist: -61*; D1 antag: -1; D1 PAM: -5

What do the screens show for `COc1ccccc1CC(=O)N1CCN(CCc2ccccc2)CC1`?
D3 ag: -11; D1 ag: 4; DRD3 antagonist: -15; D1 antag: 0; D1 PAM: -3

How did CN(c1ccc(O)cc1)c1ccc([N+](=O)[O-])c2nonc12 do in these assays?
D3 ag: -6; DRD3 antagonist: inconclusive

What do the screens show for `COC1=CC(=O)[C@]2(C=C1OC)OC[C@@H]1Oc3c(ccc4c3C=CC(C)(C)O4)C(=O)[C@@H]12`?
D3 ag: 70*; DRD3 antagonist: 61

How did CCOC(=O)CC(SP(=S)(OC)OC)C(=O)OCC (stereo not drawn) do in these assays?
D3 ag: -12

What do the screens show for `Cc1ccccc1-n1c(CF)nc2ccc(N)cc2c1=O`?
D3 ag: 11

Results for CC[C@H]1CN2CCC1C[C@@H]2[C@@H](O)c1ccnc2ccc(OC)cc12 (stereo partly drawn) ?
D3 ag: -78; DRD3 antagonist: -63*

What do the screens show for `CCOC(=O)c1cccc(C2=C(CNC(C)=O)[C@H]3CC[C@@H](C2)N3Cc2ccccc2)c1`?
D3 ag: -7; DRD3 antagonist: -9

What do the screens show for `CN1CCN(c2cc([N+](=O)[O-])ccc2Cl)CC1`?
D3 ag: -17; D1 ag: 1; DRD3 antagonist: -99*; D1 antag: -51*; D1 PAM: -6

What do the screens show for `COc1cccc(NP(=O)(Oc2ccccc2)Oc2ccccc2)c1`?
D3 ag: 4; D1 ag: 2; DRD3 antagonist: -1; D1 antag: -2; D1 PAM: 2

Bioassay records deposited in PubChem by National Center for Advancing Translational Sciences (NCATS).
